The values that follow come from PubChem BioAssay.

The structures appear in SMILES notation. Unmarked numbers belong to inactive results. For some of these results: Entries with a potency or affinity are not part of this list. The source made the active and inactive calls. Unless noted, the rule behind the calls is not given here.

Assay [1] is described as follows: antimalarial activity against Dd2 strain (AID 2302;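 active = growth inhibition above 50% at the single 2 µM test dose, taken to imply half-maximal potency below 2 µM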;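 note: 0% = DMSO untreated growth and 100% = chloroquine plus artemisinin killed control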). As to conditions: P. falciparum Dd2 in RBCs, LDH growth readout, 72 h; at 2 µM; stronger effect = higher value.
The nature of assay [2]: human hepatoma cell viability loss – ATP luminescence, cytotoxicity control for P. falciparum antimalarial project, primary screen (AID 2303;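 active = inhibition above 50%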;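 note: 0% = DMSO wells and 100% = digitonin-killed cells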). As to conditions: HepG2 viability, 24-48 h, at 10 µM, stronger effect = higher value.
In assay [3] the target is L-lactate dehydrogenase (Plasmodium falciparum (isolate CDC / Honduras)) (UniProt Q27743). As to the kind of experiment: PfLDH activity inhibition – cell lysate, 3D7 strain, counter-screen for P. falciparum growth inhibition project (AID 2304).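 Note: 0% = vehicle and 100% = reference inhibitor.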 As to conditions: P. falciparum 3D7 crude extract, LDH APAD/NBT absorbance; at 2 µM; stronger effect = higher value. (A counterscreen serves to expose hits that act by an unwanted route or on another target.)

Assay [4] is described as follows: inhibition of 3D7 malaria parasite growth – strain 3D7 (AID 2306).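 Note: 0% = DMSO wells and 100% = chloroquine plus artemisinin control wells.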 As to conditions: P. falciparum 3D7 erythrocytic growth, LDH absorbance, 72 h; at 2 µM; stronger effect = higher value.
In assay [5] the target is Calcium-dependent protein kinase 1 (Plasmodium falciparum (isolate 3D7)) (UniProt P62344). As to the kind of experiment: PfCDPK1 kinase inhibitors, biochemical, TCAMS library (AID 1159585; cut-off not given, nearly all actives have IC50 up to about 0.98 µM;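 note: inhibitors leave more ATP so luminescence rises with inhibition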). As to conditions: recombinant PfCDPK1, Kinase-Glo ATP depletion luminescence.
In assay [6] the target is Plasmodium falciparum protein kinase 6 (PK6, PF3D7_1337100) (UniProt Q8IDW1). The assay can be described thus: PfPK6 kinase inhibitors, biochemical, TCAMS library (AID 1159586). As to conditions: recombinant PfPK6, Kinase-Glo ATP depletion luminescence. Background: Kinase-Glo measures the ATP left after a reaction by luminescence.
For assay [7], the target named is Protein kinase 7 (PK7), Plasmodium falciparum 3D7 (PF3D7_0213400) (UniProt Q7YTF7). The assay can be described thus: inhibition of Plasmodium PK7 catalytic activity – biochemical, TCAMS antimalarial set, Kinase-Glo luminescence (AID 1159587). As to conditions: recombinant PfPK7, Kinase-Glo ATP depletion luminescence.
The target of assay [8] is Calcium-dependent protein kinase 4 (Plasmodium falciparum (isolate 3D7)) (UniProt Q8IBS5). The assay can be described thus: PfCDPK4 kinase inhibitors, biochemical, TCAMS library (AID 1159588; cut-off not given, nearly all actives have IC50 up to about 0.91 µM). As to conditions: recombinant PfCDPK4, Kinase-Glo ATP depletion luminescence.
Sequence of Calcium-dependent protein kinase 4 (Plasmodium falciparum (isolate 3D7)) (Q8IBS5 whole entry, looked up): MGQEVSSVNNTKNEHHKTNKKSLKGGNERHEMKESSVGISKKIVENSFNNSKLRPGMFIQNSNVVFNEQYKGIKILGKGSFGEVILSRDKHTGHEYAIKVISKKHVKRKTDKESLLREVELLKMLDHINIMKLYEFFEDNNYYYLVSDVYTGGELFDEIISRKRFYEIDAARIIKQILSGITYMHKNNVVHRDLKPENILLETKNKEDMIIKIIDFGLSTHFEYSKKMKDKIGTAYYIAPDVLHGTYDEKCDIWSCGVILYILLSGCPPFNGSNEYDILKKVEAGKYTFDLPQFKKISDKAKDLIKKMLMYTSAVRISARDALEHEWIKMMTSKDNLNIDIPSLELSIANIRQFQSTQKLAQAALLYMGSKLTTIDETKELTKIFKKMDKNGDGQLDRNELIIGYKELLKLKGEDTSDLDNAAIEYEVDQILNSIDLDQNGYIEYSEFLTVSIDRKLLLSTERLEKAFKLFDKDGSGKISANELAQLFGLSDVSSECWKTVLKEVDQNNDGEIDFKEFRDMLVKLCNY

Sequence of Protein kinase 7 (PK7), Plasmodium falciparum 3D7 (PF3D7_0213400) (Q7YTF7 1-343): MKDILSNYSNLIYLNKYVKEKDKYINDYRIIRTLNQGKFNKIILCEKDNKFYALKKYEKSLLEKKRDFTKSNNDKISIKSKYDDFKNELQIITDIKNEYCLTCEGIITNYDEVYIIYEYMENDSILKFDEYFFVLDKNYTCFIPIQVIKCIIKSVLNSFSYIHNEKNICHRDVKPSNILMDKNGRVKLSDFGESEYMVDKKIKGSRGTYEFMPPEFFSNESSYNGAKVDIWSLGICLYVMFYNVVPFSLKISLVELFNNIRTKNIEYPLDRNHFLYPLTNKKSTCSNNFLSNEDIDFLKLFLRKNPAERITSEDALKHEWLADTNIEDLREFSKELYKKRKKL
Sequence of Plasmodium falciparum protein kinase 6 (PK6, PF3D7_1337100) (Q8IDW1 1-305): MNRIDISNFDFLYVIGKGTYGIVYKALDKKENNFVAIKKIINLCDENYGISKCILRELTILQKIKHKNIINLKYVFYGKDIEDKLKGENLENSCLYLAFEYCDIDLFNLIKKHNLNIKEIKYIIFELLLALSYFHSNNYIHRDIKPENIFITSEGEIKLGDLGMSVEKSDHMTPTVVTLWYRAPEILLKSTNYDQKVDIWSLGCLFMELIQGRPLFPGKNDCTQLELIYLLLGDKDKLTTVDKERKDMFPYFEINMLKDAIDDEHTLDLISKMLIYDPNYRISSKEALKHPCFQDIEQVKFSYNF
Sequence of Calcium-dependent protein kinase 1 (Plasmodium falciparum (isolate 3D7)) (P62344 whole entry, looked up): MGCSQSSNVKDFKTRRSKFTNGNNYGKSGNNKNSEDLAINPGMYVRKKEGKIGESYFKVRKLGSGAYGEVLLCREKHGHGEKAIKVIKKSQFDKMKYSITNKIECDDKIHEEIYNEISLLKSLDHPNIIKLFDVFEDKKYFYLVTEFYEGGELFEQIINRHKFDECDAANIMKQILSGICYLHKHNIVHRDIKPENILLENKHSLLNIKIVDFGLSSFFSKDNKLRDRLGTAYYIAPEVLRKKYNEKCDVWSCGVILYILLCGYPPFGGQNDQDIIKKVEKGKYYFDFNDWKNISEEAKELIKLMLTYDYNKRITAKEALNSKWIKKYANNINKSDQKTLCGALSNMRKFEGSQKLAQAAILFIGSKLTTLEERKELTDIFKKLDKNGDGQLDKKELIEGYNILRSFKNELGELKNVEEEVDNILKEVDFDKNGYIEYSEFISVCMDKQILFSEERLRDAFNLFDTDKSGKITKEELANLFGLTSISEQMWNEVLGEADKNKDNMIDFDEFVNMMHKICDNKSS
Sequence of L-lactate dehydrogenase (Plasmodium falciparum (isolate CDC / Honduras)) (Q27743 whole entry, looked up): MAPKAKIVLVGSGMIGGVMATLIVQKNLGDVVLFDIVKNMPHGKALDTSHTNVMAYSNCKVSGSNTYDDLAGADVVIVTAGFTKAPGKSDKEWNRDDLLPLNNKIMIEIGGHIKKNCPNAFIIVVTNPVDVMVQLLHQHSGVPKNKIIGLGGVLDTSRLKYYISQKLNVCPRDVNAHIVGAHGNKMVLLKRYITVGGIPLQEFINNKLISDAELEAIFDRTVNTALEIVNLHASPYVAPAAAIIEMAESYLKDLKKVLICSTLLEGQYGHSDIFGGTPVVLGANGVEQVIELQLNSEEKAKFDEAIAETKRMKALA

The inhibition is the change of the read-out against control, counted positive when it falls. Turning to `Cc1ccccc1NC1=NC(=S)N(c2cccc(C(F)(F)F)c2)C12CCC(C(C)(C)C)CC2` (stereo not given), the growth inhibition in assay [1] is 25%; in assay [4], 95% (active). Also, the inhibition in assay [2] is 9%; in assay [3], 5%. Further, the result in assay [5], in assay [6], in assay [7] and in assay [8] was inactive.
For the compound `CCCC(C)Nc1nc(C)cc(N[C@@H](Cc2ccccc2)C(=O)NCCc2ccccc2)n1` (stereo not given in full), the growth inhibition in assay [1] was 68% (active); in assay [4] it was 97% (active). In addition, the results for the inhibition in assay [2] and in assay [3] were 11% and -3%, respectively. The outcome in assay [5], in assay [6], in assay [7] and in assay [8] was inactive.
As to `Cc1ccccc1Nc1nc(NCCc2ccccc2)nc2ccccc12`, the growth inhibition in assay [1] was 18%; in assay [4], 82% (active). The inhibition in assay [2] was 32%; in assay [3], -1%. Besides, the result in assay [5], in assay [6], in assay [7] and in assay [8] was inactive.
For the compound `CCCc1cc(N2CCC(N(CC)CC)C2)nc(Nc2ccc(OC)cc2)n1` (stereo not given), the growth inhibition is 4% in assay [1] and 90% (active) in assay [4]. In addition, the values for the inhibition in assay [2] and in assay [3] were 9% and 4%, respectively. The result in assay [5], in assay [6], in assay [7] and in assay [8] was inactive.
For `COCCCNc1sc(S(=O)(=O)c2ccccc2)nc1S(=O)(=O)c1ccc(C)cc1`, the growth inhibition in assay [1] is 44%; in assay [4] it was 84% (active). For the same compound, the inhibition is 7% in assay [2] and -1% in assay [3]. Further, the result in assay [5], in assay [6], in assay [7] and in assay [8] was inactive.
Consider `C[C@H](O)[C@@](C)(CO)NCc1ccc2c3c(cccc13)-c1ccccc1-2`, for which the growth inhibition in assay [1] is 85% (active); in assay [4], 95% (active). Further, the inhibition in assay [2] was 81% (active); in assay [3] it was -2%. Further, the result in assay [5], in assay [6], in assay [7] and in assay [8] was inactive.
For `CN(C)C1CCN(Cc2ccc(N3CCN(Cc4cccc5[nH]ccc45)CC3)nc2)CC1`, the growth inhibition in assay [1] is 17%; in assay [4] it was 80% (active). In addition, the values for the inhibition in assay [2] and in assay [3] were 11% and -2%, respectively. In addition, the outcome in assay [5], in assay [6], in assay [7] and in assay [8] was inactive.
Consider `O=C(Cc1cccs1)NCC(c1ccccc1Cl)c1c[nH]c2ccccc12` (stereo not given), for which the figures for the growth inhibition in assay [1] and in assay [4] were 56% (active) and 91% (active), respectively. Besides, the inhibition in assay [2] is 12%; in assay [3], 1%. Further, the outcome in assay [5], in assay [6], in assay [7] and in assay [8] was inactive.
As to `COc1ccc(OCCn2cc(C(=O)c3ccco3)c3ccccc32)cc1`, the growth inhibition in assay [1] was 61% (active); in assay [4] it was 98% (active). Moreover, the inhibition in assay [2] was 17%; in assay [3], -1%. The result in assay [5], in assay [6], in assay [7] and in assay [8] was inactive.
`O=c1ccc(-c2nc3cc(Cl)c(Cl)cc3n2Cc2ccc(Cl)cc2Cl)c[nH]1`: the growth inhibition in assay [1] was 67% (active); in assay [4], 88% (active). Further, the inhibition in assay [2] and in assay [3] was -8% in each case. Further, the result in assay [5], in assay [6], in assay [7] and in assay [8] was inactive.
As to `CC(C)CN(C)c1ncnc2c1nc(-c1cncc(C#N)c1)n2CCNCc1ccccc1`, the growth inhibition was 2% in assay [1] and 86% (active) in assay [4]. The figures for the inhibition in assay [2] and in assay [3] were 4% and 0%, respectively. Also, the outcome in assay [5], in assay [6], in assay [7] and in assay [8] was inactive.
In the case of `Cc1cccnc1CNc1nccc2c(C)c(C)[nH]c12`, the growth inhibition is 28% in assay [1] and 100% (active) in assay [4]. Moreover, the inhibition in assay [2] was 27%; in assay [3], 0%. Further, the result in assay [5], in assay [6], in assay [7] and in assay [8] was inactive.
As to `COc1ccc2ccccc2c1CNCC1CCN(CC2CCCCC2)CC1`, the values for the growth inhibition in assay [1] and in assay [4] were 27% and 98% (active), respectively. Besides, the values for the inhibition in assay [2] and in assay [3] were 23% and -3%, respectively. Further, the outcome in assay [5], in assay [6], in assay [7] and in assay [8] was inactive.
Consider `COc1ccc(Nc2ncc3c(-c4cccc(NC(=O)Cc5cccc(F)c5)c4)c[nH]c3n2)cc1OC`, for which the growth inhibition in assay [1] was 68% (active); in assay [4], 101% (active). For the same compound, the inhibition in assay [2] was 24%; in assay [3], 2%. The outcome in assay [5], in assay [6], in assay [7] and in assay [8] was inactive.
Take `C=CCOc1ccc2ccccc2c1CNCCCCCCNCc1c(OCC=C)ccc2ccccc12`: the growth inhibition in assay [1] is 98% (active); in assay [4] it was 100% (active). For the same compound, the values for the inhibition in assay [2] and in assay [3] were 99% (active) and 3%, respectively. The outcome in assay [5], in assay [6], in assay [7] and in assay [8] was inactive.
`COc1c(C2CCN(CCCCNC(=O)c3ccc(C)c(-c4ccc(C(F)(F)F)cc4)c3)CC2)ccc2c1CCCC2`: the growth inhibition in assay [1] is 79% (active); in assay [4], 86% (active). The inhibition was 76% (active) in assay [2] and -5% in assay [3]. The result in assay [5], in assay [6], in assay [7] and in assay [8] was inactive.
Take `COc1ccc(Cn2c(Nc3cccc(C(F)(F)F)c3)nc3cc(C(=O)NC4CC4)cnc32)cc1Cl`: the results for the growth inhibition in assay [1] and in assay [4] were 96% (active) and 94% (active), respectively. Moreover, the inhibition was -2% in assay [2] and -3% in assay [3]. Also, the result in assay [5], in assay [6], in assay [7] and in assay [8] was inactive.
On to `Cc1ccc(F)c(OCC2CCN(c3ccc(C(=O)NC4CC4)cn3)CC2)c1`, for which the growth inhibition was 95% (active) in assay [1] and 94% (active) in assay [4]. In addition, the inhibition was 4% in assay [2] and 2% in assay [3]. In addition, the outcome in assay [5], in assay [6], in assay [7] and in assay [8] was inactive.
Turning to `CC(Oc1ccc(Cl)cc1Cl)c1nc(-c2ccc(NC(=O)c3ccco3)cc2)no1` (stereo not given), the results for the growth inhibition in assay [1] and in assay [4] were 82% (active) and 92% (active), respectively. The inhibition is 7% in assay [2] and 0% in assay [3]. Moreover, the result in assay [5], in assay [6], in assay [7] and in assay [8] was inactive.
For the compound `CCc1cn(C)c2c(N3CCCC3=O)cc(C(=O)N[C@@H](Cc3ccccc3)[C@H](O)CNC(C)(C)CCCC(C)C)cc12`, the growth inhibition is 98% (active) in assay [1] and 97% (active) in assay [4]. Moreover, the inhibition in assay [2] was 15%; in assay [3], -4%. Also, the result in assay [5], in assay [6], in assay [7] and in assay [8] was inactive.
